In PubChem BioAssay AID488890 (Southern Research Specialized Biocontainment Screening …, 2010):
The whole screen tested about 320,000 compounds, of which about 1,300 (0.41%) were called active. Roughly 3% stayed inconclusive and do not appear here. The rule behind the calls is not given here. These entries were drawn from the full list. Measured potencies and affinities stand elsewhere.

assay: growth inhibition of non-replicating M. tuberculosis (AID 488890); conditions: Mycobacterium tuberculosis non-replicating, at 25 µM, stronger effect = higher value;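 note: plate controls were DMSO cells for no effect and high antibiotic wells for full effect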

Compared with `COc1ccc(S(=O)(=O)N2CCN(c3ccc4nnc(-c5ccc(F)cc5)n4n3)CC2)cc1`, `O=[N+]([O-])c1ccc(N2CCN(c3ccc(F)cc3)CC2)cc1` is higher in inhibition: 24% for the first, 24.2% for the second.

First: CNC[C@H]1Oc2c(NS(=O)(=O)c3ccccc3)cccc2C(=O)N([C@H](C)CO)C[C@@H]1C
Second: Cc1oc2cc(OC(C)C(=O)O)ccc2c(=O)c1Oc1ccccc1 (configuration not stated)
The inhibition of the first is higher: -8.41% for the first, -10.2% for the second.

Going from `CN(C(=O)CN1C(=O)S/C(=C\c2ccc(F)cc2)C1=O)C1CCS(=O)(=O)C1` (configuration not stated) to `O=C(COc1ccccc1)N=C1SC2CS(=O)(=O)CC2N1c1cccc(F)c1` (configuration not stated), the inhibition rises from -4.74% to 1.19%.

Going from `COc1ccccc1CNC(=O)COc1ccccc1C` to `Cc1ccc(C(=O)N(Cc2ccccc2)C(C)(C)C)cc1C`, the inhibition rises from 10% to 14%.

Compared with `N=C(N)N=Nc1c(O)[nH]c2ccc(Br)cc12`, `Cc1occc1C(=O)N=Nc1c(O)[nH]c2ccc(Br)cc12` is lower in inhibition: 46% for the first, -11.3% for the second.

First: O=C(Nc1ccc(Br)c(Br)c1)C1CCCO1 (configuration not stated)
Second: NS(=O)(=O)c1ccc(NC(=O)c2cccc(Cl)c2)cc1
The inhibition of the first is higher: 40.5% for the first, -6.52% for the second.

Going from `Clc1ccc(N2CCN(Cc3ccco3)CC2)cc1` to `Clc1ccc(N2CCN(Cc3ccc(Br)o3)CC2)cc1`, the inhibition rises from 69.8% to 75.9%.

First: O=[N+]([O-])c1cccc(-c2ccc(CN3CCN(c4ccccc4)CC3)o2)c1
Second: O=[N+]([O-])c1ccccc1-c1ccc(CN2CCN(c3ccccc3)CC2)o1
The inhibition of the first is higher: 36.7% for the first, 36.3% for the second.

Compared with `O=[N+]([O-])c1cc2c(cc1CN1CCN(c3ccc(F)cc3)CC1)OCO2`, `O=[N+]([O-])c1ccc(N2CCN(Cc3ccc(Br)o3)CC2)cc1` is higher in inhibition: 12.8% for the first, 78.8% for the second.

Compared with `O=[N+]([O-])c1ccc(CN2CCN(c3ccc([N+](=O)[O-])cc3)CC2)cc1`, `O=C(CSc1nc2ccccc2o1)N1CCN(C(=O)c2ccco2)CC1` is lower in inhibition: 73.8% for the first, 7.29% for the second.

Going from `Cc1cc(C)cc(NC(=O)Cn2c(=O)oc3cc(S(=O)(=O)N4CC(C)CC(C)C4)ccc32)c1` (configuration not stated) to `Cc1cc(C)c(NC(=O)CN(C)S(=O)(=O)c2ccc3c(c2)n(C)c(=O)c(=O)n3C)c(C)c1`, the inhibition falls from 12.4% to -2.46%.

First: COc1ccc(N/C(=N\c2nc(C)cc(C)n2)NC(C)=O)cc1OC
Second: COc1ccc(CC(=O)Nc2cc(C)on2)cc1OC
The inhibition of the first is higher: -5.13% for the first, -12.5% for the second.

Going from `COC(/C=C/Nc1ccc(C)c(C)c1)=C(C#N)C#N` to `Cc1ccc2ncnc(Nc3ccc(C)c(C)c3)c2c1`, the inhibition rises from -13.9% to 17.8%.

Compared with `COc1cccc(CNCC(O)(c2ccc(Cl)cc2)c2ccc(Cl)cc2)c1`, `CCN(CC)C(=O)CN(c1ccc(Cl)cc1)S(=O)(=O)c1ccccc1` is lower in inhibition: 31.2% for the first, 3.57% for the second.

First: CC(=O)Nc1ccc(NC(=O)CSc2nnc(-c3ccc4c(c3)OCO4)o2)cc1
Second: COc1ccc(-c2nnc(SCC(=O)c3cccs3)o2)cc1
The inhibition of the first is lower: 14.8% for the first, 63.8% for the second.

Going from `CCCC(c1nnnn1CCc1ccccc1)N1CCC(C(N)=O)CC1` (configuration not stated) to `CCCc1nnc(NC(=O)c2cc3ccccc3o2)s1`, the inhibition rises from 8.84% to 16.7%.

First: O=C(N/N=C/c1cccnc1)c1cccc(NC(=O)c2ccccc2Cl)c1
Second: Cc1ccccc1NC(=O)c1ccc(Cl)c(NC(=O)c2cccnc2)c1
The inhibition of the first is higher: -2.18% for the first, -8.32% for the second.

Compared with `CCN(C(=O)c1c(-c2ccccc2)noc1C)c1ccccc1`, `Cc1onc(-c2c(Cl)cccc2Cl)c1C(=O)NNc1ccccc1` is higher in inhibition: -7.88% for the first, 77.8% for the second.

Going from `COc1ccc(C(=O)Nc2cc(C(=O)O)cc(C(=O)O)c2)cc1Cl` to `C/C(=N\OCC(=O)OCC(=O)Nc1cc(S(C)(=O)=O)ccc1Cl)c1ccc2c(c1)OCO2`, the inhibition rises from 1.97% to 7.45%.

First: Cc1sc(NC(=O)C2CC=CCC2C(=O)O)c(C(=O)OC(C)C)c1C (configuration not stated)
Second: COCCOC(=O)c1c(NC(=O)CN2CCCc3ccccc32)sc(C(N)=O)c1C
The inhibition of the first is higher: 24.5% for the first, 22.6% for the second.

Going from `C=CCn1c(=O)c(C(=O)Nc2ccc(C)cc2)c(O)c2ccccc21` to `C=CCn1c(=O)c(C(=O)Nc2ncccc2O)c(O)c2ccccc21`, the inhibition rises from -32% to 27.2%.

First: CC(C)Cn1c(=O)c(C(=O)Nc2cnccn2)c(O)c2ccccc21
Second: CCn1c(=O)c(C(=O)Nc2ccccc2)c(O)c2ccccc21
The inhibition of the first is lower: -0.18% for the first, 23% for the second.

First: C[C@H](NC(=O)OC(C)(C)C)c1nnc(SCC(=O)Nc2cccc(Cl)c2)o1
Second: NC(=O)CSc1nnc(-c2ccncc2)o1
The inhibition of the first is higher: 16.3% for the first, 1.06% for the second.

Going from `COc1ccc2c(=O)c(-c3ccccc3)coc2c1` to `CC(=O)Oc1ccc2c(=O)c(-c3ccccc3)coc2c1`, the inhibition rises from 12.5% to 15.7%.

Compared with `CCN(CC)C(=O)Oc1ccc2c(=O)c(-c3ccccc3)coc2c1`, `CC(C)Oc1ccc2c(=O)c(-c3ccccc3)coc2c1` is lower in inhibition: 62.3% for the first, 22.2% for the second.

Going from `CCCOc1ccc2c(C)c(CC(=O)OC)c(=O)oc2c1` to `CCc1c(C)c2ccc(OCC(N)=O)cc2oc1=O`, the inhibition rises from 3.51% to 10.3%.

Going from `CCOc1ccc2c(=O)c(Oc3ccccc3)c(C)oc2c1` to `Cc1cccnc1NC(=O)c1cc2ccccc2oc1=O`, the inhibition rises from 57% to 66.8%.

Going from `Cc1ccc(SCCC(=O)Nc2ccccc2C(=O)NC2CCCCC2)cc1` to `COc1ccc(N(CC(=O)NC2CCCC2)C(=O)c2ccc(N3CCCCC3)nc2)cc1`, the inhibition rises from -25.9% to 11%.

Compared with `C=CCN1CC(O)=C(c2ccccc2)C1=N`, `O=C(OCc1nnc(-c2ccccc2)o1)c1ccco1` is higher in inhibition: -5.76% for the first, 76.9% for the second.

Compared with `CN(C)C(=O)CSc1nnc(-c2cccnc2)n1-c1ccccc1`, `O=C(COC(=O)c1ccco1)Nc1nnc(-c2ccccc2)o1` is higher in inhibition: -19.8% for the first, 4.16% for the second.

First: Cc1ccc(-c2nnc(COC(=O)c3ccco3)o2)cc1
Second: CC(=NNC(=O)CSc1nc2ccccc2o1)c1ccco1
The inhibition of the first is higher: 60.2% for the first, 13.5% for the second.

First: O=C(OCC#CCSc1nnc(-c2cccc3ccccc23)o1)c1cc2ccccc2o1
Second: COCc1nnc(NC(=O)c2cc3ccccc3o2)s1
The inhibition of the first is higher: 71.3% for the first, 8.81% for the second.

Going from `N#Cc1ccc(-c2ccc(F)cc2)nc1Oc1ccccc1` to `c1cc2c3c(cccc3c1)NC(c1ccc3c(c1)OCO3)N2`, the inhibition rises from 2.75% to 12.1%.

Compared with `CCC(CC)c1nnc(NC(=O)CS(=O)(=O)c2ccccc2)s1`, `CC(C)c1nnc(NC(=O)c2cc3ccccc3o2)s1` is lower in inhibition: -1.72% for the first, -9.61% for the second.

Going from `Cc1nnc(NC(=O)c2cc3ccccc3o2)s1` to `O=C(NNC(=O)c1cc2cc(Br)ccc2oc1=O)c1ccc(O)cc1O`, the inhibition rises from 16.8% to 23.6%.

Compared with `CC1(C)Cc2c(c(-c3ccccc3)nc(N3CCOCC3)c2C(N)=O)CO1`, `CCCOc1ccc(-c2c(C(=O)N/N=C/c3ccc(OCC)cc3)nnn2-c2nonc2N)cc1` is higher in inhibition: 0.34% for the first, 8.95% for the second.
